Assay results published in PubChem BioAssay (EPA / NIEHS).
Values joined by “and” are separate entries in the source; they are usually repeats but may differ in a detail not shown here. Equal values may be shown once. Results filed as inconclusive are left out. Active and inactive are the calls of the source. The calls were made as follows: active = hit-call score of the fitted dose curve at least 0.9, where 1 is the maximum; inconclusive = response in the unintended direction; inactive = score below 0.9.

Experiments:
[1] = system: NCBI gene 100848466; test: NVS_NR_bPR: NovaScreen (NVS) Nuclear Receptor Binding Assay for bovine Progextron Receptor (PR) (AID 2283343);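 as to AC50: actives lower bound radioligand signal below DMSO meaning displacement of the label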
Summary of the method: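 Scintillation counts of bound radioligand were read 18 hours after chemical addition to membranes extracted from bovine uterus. Displacement was scored as loss of signal relative to DMSO controls. Screening began at 25 uM in duplicate.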

[2] = biological target: chimpanzee Androgen Receptor (AR), AR (gene 747460) (UniProt O97775); test: NVS_NR_cAR: NovaScreen (NVS) Nuclear Receptor Binding Assay for chimpanzee Androgen Receptor (AR) (AID 2283346);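 also: radioligand displacement from AR measured by scintillation counting in a cell-free assay; a loss of bound radioligand signal versus DMSO counts as binding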
chimpanzee Androgen Receptor (AR), AR (gene 747460), sequence (O97775 whole entry, looked up): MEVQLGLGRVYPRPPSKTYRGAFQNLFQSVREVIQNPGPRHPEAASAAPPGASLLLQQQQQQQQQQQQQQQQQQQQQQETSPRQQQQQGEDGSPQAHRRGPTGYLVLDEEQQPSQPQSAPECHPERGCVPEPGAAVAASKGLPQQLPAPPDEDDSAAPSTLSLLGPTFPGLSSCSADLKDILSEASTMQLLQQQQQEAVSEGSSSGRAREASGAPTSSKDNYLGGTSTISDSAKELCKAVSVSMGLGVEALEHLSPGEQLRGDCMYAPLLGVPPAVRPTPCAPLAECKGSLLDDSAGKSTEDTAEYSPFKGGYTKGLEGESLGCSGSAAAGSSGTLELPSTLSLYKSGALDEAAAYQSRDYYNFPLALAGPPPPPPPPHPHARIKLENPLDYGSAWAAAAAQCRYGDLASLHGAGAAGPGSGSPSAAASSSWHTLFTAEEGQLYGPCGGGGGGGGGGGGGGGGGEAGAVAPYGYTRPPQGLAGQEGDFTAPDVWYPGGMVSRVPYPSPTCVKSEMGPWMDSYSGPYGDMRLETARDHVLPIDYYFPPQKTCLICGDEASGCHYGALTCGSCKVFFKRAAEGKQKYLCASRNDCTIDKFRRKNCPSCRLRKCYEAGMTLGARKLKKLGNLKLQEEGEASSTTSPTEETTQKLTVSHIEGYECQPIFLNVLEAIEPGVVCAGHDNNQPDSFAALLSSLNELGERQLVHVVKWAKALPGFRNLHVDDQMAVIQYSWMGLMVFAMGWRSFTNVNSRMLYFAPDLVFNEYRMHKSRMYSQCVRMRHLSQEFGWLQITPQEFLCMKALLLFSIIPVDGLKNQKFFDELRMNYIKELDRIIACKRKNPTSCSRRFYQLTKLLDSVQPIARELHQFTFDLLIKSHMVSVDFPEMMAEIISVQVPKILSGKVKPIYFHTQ
Summary of the method: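 Radioligand binding to chimpanzee AR expressed in Sf9/Sf21 cells, cell-free, measured 72 h after dosing by lysate-based scintillation counting. Loss of signal vs DMSO; initial duplicate screen at 25 uM, actives retested in concentration series.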

[3] = biological target: rat Gamma-Aminobutyric Acid Type A Receptor BDZ, alpha 6 site (GABARa6), Gabra6 (gene 29708) (UniProt P30191); test: NVS_LGIC_rGABARa6: NovaScreen (NVS) Ligand-Gated Ion Channel Assay for rat Gamma-Aminobutyric Acid Type A Receptor BDZ, alpha 6 site (GABARa6) (AID 2283339)
rat Gamma-Aminobutyric Acid Type A Receptor BDZ, alpha 6 site (GABARa6), Gabra6 (gene 29708), sequence (P30191 whole entry, looked up): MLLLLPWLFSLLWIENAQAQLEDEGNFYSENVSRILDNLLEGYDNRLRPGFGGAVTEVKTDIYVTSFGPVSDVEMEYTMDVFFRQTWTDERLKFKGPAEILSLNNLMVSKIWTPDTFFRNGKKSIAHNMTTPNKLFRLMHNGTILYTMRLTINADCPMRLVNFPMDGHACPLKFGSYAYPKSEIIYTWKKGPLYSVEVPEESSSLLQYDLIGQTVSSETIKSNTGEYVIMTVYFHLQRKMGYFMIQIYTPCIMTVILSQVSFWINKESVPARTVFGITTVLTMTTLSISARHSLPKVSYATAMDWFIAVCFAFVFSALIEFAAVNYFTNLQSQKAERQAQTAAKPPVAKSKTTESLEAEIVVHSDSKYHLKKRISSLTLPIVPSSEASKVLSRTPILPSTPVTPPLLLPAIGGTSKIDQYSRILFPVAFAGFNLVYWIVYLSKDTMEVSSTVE
Summary of the method: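 Actives from a 25 uM duplicate screen were retested in concentration series (max 50 uM). Specific radioligand displacement from rat cerebellar membranes was counted by filter-based scintillation at 1 h; DMSO served as baseline.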

[4] = biological target: bovine Estrogen Receptor (ER), ESR1 (gene 407238) (UniProt P49884); test: NVS_NR_bER: NovaScreen (NVS) Nuclear Receptor Binding Assay for bovine Estrogen Receptor (ER) (AID 2283345);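 also: actives lower the bound radioligand count which means they displace the ER ligand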
bovine Estrogen Receptor (ER), ESR1 (gene 407238), sequence (P49884 whole entry, looked up): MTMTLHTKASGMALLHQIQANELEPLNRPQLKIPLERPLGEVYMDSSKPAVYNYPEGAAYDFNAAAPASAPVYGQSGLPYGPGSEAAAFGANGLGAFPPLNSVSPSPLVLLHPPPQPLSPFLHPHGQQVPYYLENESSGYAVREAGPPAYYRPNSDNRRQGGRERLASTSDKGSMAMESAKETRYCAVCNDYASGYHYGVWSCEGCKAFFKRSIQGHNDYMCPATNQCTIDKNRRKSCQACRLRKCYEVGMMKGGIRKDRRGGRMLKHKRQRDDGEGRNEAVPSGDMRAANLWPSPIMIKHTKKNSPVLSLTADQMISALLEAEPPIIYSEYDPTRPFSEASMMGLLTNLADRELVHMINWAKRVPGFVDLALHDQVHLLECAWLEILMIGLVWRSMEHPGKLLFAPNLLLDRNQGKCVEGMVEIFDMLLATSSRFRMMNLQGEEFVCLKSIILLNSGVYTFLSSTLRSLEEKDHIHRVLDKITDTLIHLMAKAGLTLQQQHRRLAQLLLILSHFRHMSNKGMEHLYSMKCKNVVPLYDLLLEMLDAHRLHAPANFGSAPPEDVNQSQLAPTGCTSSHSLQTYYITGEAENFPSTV
Summary of the method: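 Bovine uterine membranes; tritiated or iodinated radioligand; competitive displacement; 18 h; scintillation read; DMSO negative control; 25 uM duplicates, then concentration series for actives.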

[5] = biological target: Bile acid receptor (Homo sapiens) (UniProt Q96RI1); test: NVS_NR_hFXR_Agonist: NovaScreen (NVS) Nuclear Receptor Binding Assay for human Farnesoid X Receptor Agonism (FXR) (AID 2283347)
Bile acid receptor (Homo sapiens), sequence (Q96RI1 whole entry, looked up): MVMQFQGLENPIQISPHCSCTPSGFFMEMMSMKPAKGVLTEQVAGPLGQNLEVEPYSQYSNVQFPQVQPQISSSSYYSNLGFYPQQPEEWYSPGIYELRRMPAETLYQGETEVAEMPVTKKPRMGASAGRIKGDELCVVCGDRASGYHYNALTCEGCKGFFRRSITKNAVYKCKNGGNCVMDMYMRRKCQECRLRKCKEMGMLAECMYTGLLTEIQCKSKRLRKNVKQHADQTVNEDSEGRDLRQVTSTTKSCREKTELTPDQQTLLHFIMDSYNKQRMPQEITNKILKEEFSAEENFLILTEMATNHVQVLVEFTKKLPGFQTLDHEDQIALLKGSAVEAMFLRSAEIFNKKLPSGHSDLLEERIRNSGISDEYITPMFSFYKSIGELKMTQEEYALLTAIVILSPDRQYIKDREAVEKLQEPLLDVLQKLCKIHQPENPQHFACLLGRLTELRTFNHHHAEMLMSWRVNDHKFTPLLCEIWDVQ
Summary of the method: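 Agonist-mode FXR assay read by time-resolved FRET 1 h after compound addition, using isolated human receptor protein without cells. Duplicate 25 uM single-point primary screen, concentration series for confirmed actives; DMSO as baseline.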

[6] = biological target: bovine Gamma-Aminobutyric Acid Type A Receptor Agonist (GABAR Agonist), GABRA1 (gene 780973) (UniProt P08219); test: NVS_LGIC_bGABAR_Agonist: NovaScreen (NVS) Ligand-Gated Ion Channel Assay for bovine Gamma-Aminobutyric Acid Type A Receptor Agonist (GABAR Agonist) (AID 2283338)
bovine Gamma-Aminobutyric Acid Type A Receptor Agonist (GABAR Agonist), GABRA1 (gene 780973), sequence (P08219 whole entry, looked up): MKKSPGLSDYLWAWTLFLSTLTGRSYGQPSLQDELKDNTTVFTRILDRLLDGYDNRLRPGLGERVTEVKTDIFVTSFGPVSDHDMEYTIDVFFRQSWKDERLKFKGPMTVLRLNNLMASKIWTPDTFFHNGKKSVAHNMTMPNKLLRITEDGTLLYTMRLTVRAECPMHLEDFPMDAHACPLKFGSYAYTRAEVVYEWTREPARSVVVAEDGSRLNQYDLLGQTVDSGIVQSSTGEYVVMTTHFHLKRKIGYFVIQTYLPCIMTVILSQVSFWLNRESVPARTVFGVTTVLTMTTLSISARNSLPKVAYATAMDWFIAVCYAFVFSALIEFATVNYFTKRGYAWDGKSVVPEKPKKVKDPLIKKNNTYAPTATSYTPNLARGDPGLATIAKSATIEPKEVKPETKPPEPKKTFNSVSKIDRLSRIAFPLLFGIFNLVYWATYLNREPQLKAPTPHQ
Summary of the method: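 Radioligand binding to bovine cerebellar membranes in agonist format, read by filter-based scintillation counting after 1 h. Primary screen in duplicate at 25 uM, with actives followed in concentration series. Gain of signal versus DMSO.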

[7] = NVS_IC_rCaBTZCHL: NovaScreen (NVS) Ion Channel Assay for Calcium Channel, Type L, Benzothiazepine Site (CaBTZCHL) (AID 2283337)
Summary of the method: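 Rat cortical membrane preparation, cell-free. Radioligand displaced by test chemical; 1.5 h incubation; filtration, scintillation count. DMSO = negative control/baseline. Primary: duplicate, 25 uM; secondary: concentration series.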

[8] = biological target: rat Glutamate, MK-801 Agonist Site (GluNMDA_MK801), Grin1 (gene 24408) (UniProt P35439); test: NVS_LGIC_rGluNMDA_MK801_Agonist: NovaScreen (NVS) Ligand-Gated Ion Channel Assay for rat Glutamate, MK-801 Agonist Site (GluNMDA_MK801) (AID 2283340)
Summary of the method: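 Rat forebrain membrane preparation; MK-801-site radioligand binding read by filtration and scintillation after 1.5 h. Single-point 25 uM duplicate screen, followed by singleton concentration series to 50 uM max; DMSO baseline.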

[9] = biological target: rat Glycine Receptor, Strychnine-sensitive (GlyRStrySens), Glra1 (gene 25674) (UniProt P07727); test: NVS_LGIC_rGlyRStrySens: NovaScreen (NVS) Ligand-Gated Ion Channel Assay for rat Glycine Receptor, Strychnine-sensitive (GlyRStrySens) (AID 2283341)
rat Glycine Receptor, Strychnine-sensitive (GlyRStrySens), Glra1 (gene 25674), sequence (P07727 whole entry, looked up): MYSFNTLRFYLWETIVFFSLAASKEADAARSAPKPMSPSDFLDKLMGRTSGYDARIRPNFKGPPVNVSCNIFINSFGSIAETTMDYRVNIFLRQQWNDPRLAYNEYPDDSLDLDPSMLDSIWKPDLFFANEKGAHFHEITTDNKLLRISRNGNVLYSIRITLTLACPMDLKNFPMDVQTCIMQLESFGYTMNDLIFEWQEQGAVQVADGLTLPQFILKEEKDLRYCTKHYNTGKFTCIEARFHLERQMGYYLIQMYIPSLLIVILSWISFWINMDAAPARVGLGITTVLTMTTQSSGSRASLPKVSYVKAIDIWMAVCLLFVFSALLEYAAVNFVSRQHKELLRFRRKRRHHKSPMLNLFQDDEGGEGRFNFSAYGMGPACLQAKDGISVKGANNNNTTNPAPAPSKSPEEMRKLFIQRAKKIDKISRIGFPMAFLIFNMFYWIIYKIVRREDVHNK
Summary of the method: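 Radioligand displacement on rat spinal cord membranes, 1 hr, filter scintillation read-out. Single-concentration duplicate screen at 25 uM; chemicals meeting threshold (e.g., 30% inhibition) rerun in concentration-response up to 50 uM. Loss of binding fitted versus DMSO.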

[10] = system: guinea pig Histamine Receptor (H2), gene 100729734; test: NVS_GPCR_gH2: NovaScreen (NVS) G Protein-Coupled Receptor Assay for guinea pig Histamine Receptor (H2) (AID 2283342)
Summary of the method: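 Guinea pig striatal membrane preparation with specific radioligand; bound counts measured by filtration and scintillation 1 h post-dosing, DMSO as baseline. Chemicals passing a 25 uM duplicate screen were titrated to a 50 uM maximum.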

In the case of `C[C@H]1[C@H](c2ccc(Cl)cc2)SC(=O)N1C(=O)NC1CCCCC1`, the outcome [1] is reported as “inactive”.

With `CCCN(CCOc1c(Cl)cc(Cl)cc1Cl)C(=O)n1ccnc1` the AC50 [1] was 5.4 µM (active) and the AC50 [2] was 19.7 µM (active).

With `CC(C)OC(=O)Nc1cccc(Cl)c1` the outcome [3] was “inactive”.

With `O=C(O)C(F)(F)C(F)(F)C(F)(F)C(F)(F)C(F)(F)C(F)(F)C(F)(F)F` the outcome [1] was “inactive”.

In the case of `COC(=O)c1ccccc1S(=O)(=O)NC(=O)N(C)c1nc(C)nc(OC)n1`, the outcome [4] is reported as “inactive” and the outcome [5] is reported as “inactive”.

For `O=C1c2ccccc2C(=O)N1SC(Cl)(Cl)Cl`, the outcome [4] was “inactive”.

With `O=[N+]([O-])/N=C1\NCCN1Cc1ccc(Cl)nc1` the outcome [6] was “inactive” and the outcome [1] was “inactive”.

With `CC[C@H](C)[C@H]1O[C@]2(C=C[C@@H]1C)C[C@@H]1C[C@@H](C/C=C(\C)[C@@H](O[C@H]3C[C@H](OC)[C@@H](O[C@H]4C[C@H](OC)[C@@H](O)[C@H](C)O4)[C@H](C)O3)[C@@H](C)/C=C/C=C3\CO[C@@H]4[C@H](O)C(C)=C[C@@H](C(=O)O1)[C@]34O)O2` (tested in a mixture with another compound) the AC50 [7] was 15.5 µM (active), the outcome [8] was “inactive” and the AC50 [9] was 494 nM (active). The AC50 [1] was 6.14 µM (active), the outcome [4] was “inactive” and the AC50 [2] was 5.41 µM (active).

For `OCCOc1ccccc1`, the outcome [5] was “inactive”.

For `N#Cc1c(Cl)c(Cl)c(Cl)c(C#N)c1Cl`, the outcome [1] was “inactive”, the outcome [4] was “inactive” and the outcome [2] was “inactive”.

For `CCOc1nc(NC)nc(NC(=O)NS(=O)(=O)c2ccccc2C(=O)OC)n1`, the outcome [4] was “inactive”.

With `CCOCN(C(=O)CCl)c1c(C)cccc1CC` the outcome [10] was “inactive” and the AC50 [2] was 15.5 µM (active).

In the case of `CNC(=O)Oc1ccccc1OC(C)C`, the outcome [4] is reported as “inactive”.

With `Cc1cc(C)nc(NC(=O)NS(=O)(=O)c2ccccc2C(=O)OC2COC2)n1` the outcome [5] was “inactive”.

In the case of `O=[N+]([O-])c1c(Cl)c(Cl)c(Cl)c(Cl)c1Cl`, the outcome [1] is reported as “inactive” and the outcome [4] is reported as “inactive”.

For `CC1(C)C(C=C(Cl)Cl)C1C(=O)OC(C#N)c1ccc(F)c(Oc2ccccc2)c1` (centres undefined), the outcome [1] was “inactive” and the outcome [4] was “inactive”.

For `COC(=O)c1ccccc1CS(=O)(=O)NC(=O)Nc1nc(OC)cc(OC)n1`, the outcome [4] was “inactive” and the outcome [5] was “inactive”.

In the case of `COP(=S)(OC)Oc1ccc(SC)c(C)c1`, the AC50 [1] is reported as 16.3 µM (active) and the outcome [4] is reported as “inactive”.

In the case of `O=C(Nc1ccccc1)Nc1cnns1`, the AC50 [3] is reported as 3.68 µM (active).

With `CC(C)(C)C(O)/C(=C\c1ccc(Cl)cc1Cl)n1cncn1` (centres undefined) the outcome [1] was “inactive”, the outcome [4] was “inactive” and the AC50 [2] was 1.51 µM (active).

In the case of `O=S(=O)(O)C(F)(F)C(F)(F)C(F)(F)C(F)(F)C(F)(F)C(F)(F)C(F)(F)C(F)(F)F`, the outcome [6] is reported as “inactive”, the AC50 [1] is reported as 25 µM (active) [middle of 5 runs] and the AC50 [2] is reported as 5.81 µM (active).

For `Oc1cc(Cl)ccc1Oc1ccc(Cl)cc1Cl`, the outcome [1] was “inactive”, the AC50 [2] was 12.4 µM (active) and 15.3 µM (active) and 12.2 µM (active) and the outcome [5] was “inactive”.

With `ClC1C(Cl)C(Cl)C(Cl)C(Cl)C1Cl` (centres undefined) the outcome [1] was “inactive”.

In the case of `COP(=S)(OC)Oc1ccc([N+](=O)[O-])cc1`, the AC50 [1] is reported as 7.33 µM (active) and the AC50 [2] is reported as 14.6 µM (active).

For `[2H]C1([2H])[n+]2ccccc2-c2cccc[n+]2C1([2H])[2H]`, the outcome [6] was “inactive”.

For `Oc1ccc(Cl)cc1Cc1ccccc1`, the outcome [6] was “inactive”, the AC50 [1] was 12.9 µM (active) [middle of 6 runs] and the AC50 [2] was 15.3 µM (active) and 15.7 µM (active) and 19.7 µM (active).

For `CNC(=O)CSP(=S)(OC)OC`, the outcome [1] was “inactive”.

With `CC(C)(C)C(O)C(Oc1ccc(Cl)cc1)n1cncn1` (centres undefined) the AC50 [1] was 39.8 µM (active) and the AC50 [2] was 19.6 µM (active) and 25 µM (active) and 20.5 µM (active).

For `COc1nn(CSP(=S)(OC)OC)c(=O)s1`, the outcome [1] was “inactive”.
